A collection of fitness landscapes (doi:10.1016/j.celrep.2020.107928)
Over roughly 81,000 sequences, “one-hybrid fitness for binding parS DNA” has its median near -0.17; the highest 2% begin near 0.51. This is one part of a sample in which the highest values are shown more often than they occur.

B1: Caulobacter ParB omega fusion; a variant is named by its letters at X, in order, B8GW30 (parent)
chain: MESVVVGEPGMSEGRRGLGRGLSALLGEVDAAPAQAPGEQLGGSREAPIEILQRNPDQPRRTFREEDLEDLSNSIREKGVLQPILVRPSPDTAGEYQIVAGERAWRAAQRAGLKTVPIMVRELDDLAVLEIGIIENVQRADLNVLEEALSYKVLMEKFERTQENIAQTIGKSXSHVANXMRLLXLPDEVQSYLVSGELTAXHARAIAAAADPVALAKQIIEGGLSVRETEALARKAPNLSAGKSKGGRPPRVKDTDTQALESDLSSVLGLDVSIDHRGSTGTLTITYATLEQLDDLCNRLTRGI

Variants of: B1
Assay: one-hybrid fitness for binding parS DNA (scaled: cognate 1, non-cognate 0); higher = stronger binding
Details: with parS DNA site
In short: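 Caulobacter ParB libraries with four specificity codons randomised were screened by bacterial one-hybrid selection in the E. coli USO strain, using a HIS3 reporter whose site lies 19 bp from the promoter. Selection ran for 48 hours at 37°C on M9 lacking histidine, with 0.1 mM IPTG and 5 mM 3-AT. Plasmids were Illumina-sequenced before and after selection, three replicate libraries were pooled, and variants with under 10 reads were dropped. Fitness is the log change in each variant's read ratio to wild type, rescaled against the cognate and non-cognate sites.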

Variant | one-hybrid fitness for binding parS DNA
FRSR | ≤ 0.2
LSWR | ≤ 0.2
TGKS | ≤ 0.2
LTAC | ≤ 0.2
RKWP | ≤ 0.2
RKSF | ≤ 0.2
RKST | 0.749
RKCY | 0.369
RKCK | ≤ 0.2
RKSQ | ≤ 0.2
RKNM | 0.234
RKWT | 0.759
RKNT | 0.723
RKNK | ≤ 0.2
RKWH | ≤ 0.2
RKCT | 0.803
AHCT | ≤ 0.2
SYTS | ≤ 0.2
LAQL | ≤ 0.2
LSDG | ≤ 0.2
ISTA | ≤ 0.2

Variant | one-hybrid fitness for binding parS DNA
MTHL | ≤ 0.2
CYFG | ≤ 0.2
RKHT | 0.756
RKIT | 0.675
RKIY | 0.352
RKYF | ≤ 0.2
RKLH | 0.223
RKHH | ≤ 0.2
RKLN | 0.351
RKPT | 0.412
RKHP | ≤ 0.2
RKYK | ≤ 0.2
RKYT | 0.868
RKLT | 0.856
YKNL | ≤ 0.2
VDMS | ≤ 0.2
HRNI | ≤ 0.2
NWKR | ≤ 0.2
FKRH | ≤ 0.2
TTLP | ≤ 0.2
LGQS | ≤ 0.2

Variant | one-hybrid fitness for binding parS DNA
DPGV | ≤ 0.2
ITRV | ≤ 0.2
WNTN | ≤ 0.2
RKRR | ≤ 0.2
RKQH | ≤ 0.2
RKDY | 0.38
RKRQ | ≤ 0.2
RKDT | 0.832
RKDK | ≤ 0.2
RKRT | 0.658
RKGQ | ≤ 0.2
RKGM | 0.262
RKQP | ≤ 0.2
RKQT | 0.729
RKGT | 0.764
TDGD | ≤ 0.2
RCPL | ≤ 0.2
WHLG | ≤ 0.2
CRRN | ≤ 0.2
ITGW | ≤ 0.2
RLDC | 0.938

Variant | one-hybrid fitness for binding parS DNA
RLNK | ≤ 0.2
RLNC | 0.94
RLDQ | ≤ 0.2
RLNE | ≤ 0.2
RLDF | 0.229
TYDG | ≤ 0.2
RNSY | 0.399
RNWT | 0.535
RNIT | 0.427
RNRR | ≤ 0.2
RNPT | 0.307
RNWF | ≤ 0.2
RNYT | 0.66
RNRM | 0.345
RNRT | 0.786
RNWY | 0.275
RNST | 0.746
RNSM | 0.238
QFRW | ≤ 0.2
LVVI | ≤ 0.2
PETN | ≤ 0.2
